Bioassay records deposited in PubChem BioAssay by National Center for Advancing Translational Sciences (NCATS).
G9a inh = blocks human histone lysine methyltransferase G9a. Q96KQ7. G9a H3K9 monomethylation, AlphaScreen, 2 h. Potency, µM (doses to about 102 µM), for the others: at the highest dose activity, negative = inhibition, most hits filed as inhibitors. 350,000 compounds, 8.8% hits. AID 504332; further: on the % scale 0 is the no-effect control and ±100 the full control effect; nearly all actives have a fitted effect of over 75% in size
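Compounds were preincubated with 20 nM G9a for 15 min, after which biotinylated H3K9 peptide (500 nM) and SAM (20 uM) started a 2 h room-temperature reaction. Monomethylated product was quantified by antibody-based AlphaScreen chemiluminescence.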
L3MBTL1 inh = blocks human L3MBTL1; Q9Y468; AlphaScreen L3MBTL1–H3K9me1 peptide binding; Potency, µM (doses to about 57.1 µM), for the others: at the top dose activity, negative = inhibition, actives largely listed as inhibitors; 230,000 compounds, 0.66% hits; AID 485360; further: on the % scale 0 is the no-effect control and ±100 the full control effect; nearly all actives have a fitted effect of over 60% in size
Target sequence (Q9Y468 whole entry, looked up): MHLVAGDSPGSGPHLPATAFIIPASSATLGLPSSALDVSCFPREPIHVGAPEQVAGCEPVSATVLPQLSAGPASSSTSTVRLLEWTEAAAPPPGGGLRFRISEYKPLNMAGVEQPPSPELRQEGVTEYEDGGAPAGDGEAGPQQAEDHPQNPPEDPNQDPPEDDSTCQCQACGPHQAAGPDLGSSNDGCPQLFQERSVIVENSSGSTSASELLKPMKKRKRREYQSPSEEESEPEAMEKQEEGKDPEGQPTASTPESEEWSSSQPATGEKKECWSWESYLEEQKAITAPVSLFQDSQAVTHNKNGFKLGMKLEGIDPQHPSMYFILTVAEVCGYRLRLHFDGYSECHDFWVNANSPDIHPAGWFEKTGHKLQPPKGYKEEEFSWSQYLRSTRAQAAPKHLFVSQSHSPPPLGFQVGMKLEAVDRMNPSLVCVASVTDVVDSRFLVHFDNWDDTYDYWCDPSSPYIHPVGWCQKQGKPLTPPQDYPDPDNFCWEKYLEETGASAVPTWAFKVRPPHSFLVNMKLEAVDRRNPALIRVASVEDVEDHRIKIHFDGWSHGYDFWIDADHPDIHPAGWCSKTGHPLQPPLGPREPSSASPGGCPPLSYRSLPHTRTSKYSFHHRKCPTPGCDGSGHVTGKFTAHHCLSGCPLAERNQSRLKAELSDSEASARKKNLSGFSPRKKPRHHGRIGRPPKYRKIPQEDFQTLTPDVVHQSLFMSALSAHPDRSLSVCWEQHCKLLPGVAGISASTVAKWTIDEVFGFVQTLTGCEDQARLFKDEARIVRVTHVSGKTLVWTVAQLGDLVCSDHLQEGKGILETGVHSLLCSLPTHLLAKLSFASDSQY
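Displacement of a biotinylated histone H3(1-15) peptide monomethylated at Lys9 (75 nM) from L3MBTL1 (50 nM) was measured by AlphaScreen after a 30 min room-temperature compound incubation; cefsulodin titration served as intraplate control.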
HP1b chromo inh = HP1-beta chromodomain-methylated histone interaction inhibition | P83916 | AlphaScreen HP1-beta / biotin-H3K9me3 peptide binding | Potency, µM (highest dose often 114 µM), for the others: at the top dose activity change, negative = inhibition, hits mostly inhibitors | 390,000 compounds, 0.56% hits | AID 540317; further: nearly all actives have a fitted effect of over 70% in size
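AlphaScreen: HP1-beta (50 nM) preformed 30 min with biotin-H3(1-18)K9me3 peptide (50 nM) in PBS pH 7.4, 0.01% Tween-20. Compound added for 30 min at RT, then streptavidin donor/nickel chelate acceptor beads (10 ug/mL) for 30 min.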
BAZ2B block = blocks human BAZ2B | Q9UIF8 | AlphaScreen BAZ2B-H3K14Ac peptide displacement | Potency, µM (top dose mostly 114 µM), for the others: at the top dose activity change, negative = inhibition, hits mostly inhibitors | 360,000 compounds, 4.4% hits | AID 504333; further: on the % scale 0 is the no-effect control and ±100 the full control effect; nearly all actives have a fitted effect of over 60% in size
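Multi-concentration screen (max 110 uM) measuring displacement of acetylated histone H3 peptide from BAZ2B by AlphaScreen, using 50 nM protein, 50 nM peptide and 10 ug/mL streptavidin donor plus Ni-chelate acceptor beads.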
JMJD2A Tudor inh = JMJD2A Tudor domain (human) inhibition; O75164; AlphaScreen JMJD2A-Tudor / H3K4me3 peptide binding; Potency, µM (titrated, usually from 114 µM), for the others: at the top dose activity change, negative = inhibition, most hits filed as inhibitors; 390,000 compounds, 4.4% hits; further: on the % scale 0 is the no-effect control and ±100 the full control effect; nearly all actives have a fitted effect of over 50% in size
An asterisk follows results filed as active; ? = inconclusive; · = no result given; [ ] = remark or other dose. An excerpt weighted towards active compounds, which were near 11% of everything screened. The call rests on the fitted dose curve; in most records, active means well fitted inhibition curve with a large enough effect; inconclusive means small, poorly fitted or top-dose-only effect; inactive means no such curve, though single readings can be large or run the other way. Potency means the concentration at half of the fitted maximal effect.

SMILES	G9a inh	L3MBTL1 inh	HP1b chromo inh	BAZ2B block	JMJD2A Tudor inh
O=C1c2ccccc2-c2c1cccc2C(=O)N1CCCCCC1	-12%	-1%	31%	-18%	-10%
O=c1c(C(c2ccccc2)c2c(O)sc3ccccc3c2=O)c(O)sc2ccccc12	?	·	22%	28µM*	-9%
COc1ccc(CN2CCN(S(=O)(=O)c3ccccc3)CC2)c(OC)c1OC	·	·	?	·	22µM*
Cc1noc(-c2ccc(NCc3ccccc3)c([N+](=O)[O-])c2)n1	-9%[59 µM]	·	29%	-2%	-8%
Cc1ccc2c(c1)N(C(=O)c1ccco1)C(C)(C)c1ssc(=S)c1-2	11µM*	·	?	10µM*	14µM*
CCn1cc(C(=O)O)c(=O)c2cc(F)c(N3CCN(C(=S)NC(=O)c4c(OC)cccc4OC)CC3)cc21	35µM*	·	4%	56µM*	?
CCN(C(=O)CCS(=O)(=O)c1cccc2nonc12)c1ccc(C)c(C)c1	16µM*	·	9%	-17%	-15%
CC1(C)OC(=O)C(=Cc2ccc(-c3ccc(Cl)c(C(=O)O)c3)o2)C(=O)O1	14µM*	6.3µM*	19%	79µM*	?
CCC1CCCCN1C(=O)CSc1nc(N)c(NC(=O)c2ccc(OC)c(OC)c2)c(=O)[nH]1 (centres undefined)	50µM*	-1%	31%	11%	-14%
COC(=O)c1[nH]c(C)c(/C(O)=C2\C(=O)C(=O)N(CCCN3CCOCC3)C2c2ccccn2)c1C (centres undefined)	?	-20%	36%	50µM*	?
CCc1ccc(NC(=O)N2CCN(c3nnc(C)c4c(C)n(-c5ccc(Cl)cc5)nc34)CC2)cc1	18%[59 µM]	·	43%	-35%	-22%
CC(C)(C)c1cc(-c2n[nH]c(=S)n2-c2ccccc2F)n[nH]1	?	-5%	14%	-30%	10µM*
Cc1cc(C(=O)NNC(=S)NCc2ccco2)nn1C	-43%	8%	33%	-1%	-19%
Cc1ccccc1NS(=O)(=O)c1ccc2[nH]c3c(c2c1)CCCCC3	?	·	-33%	-29%[57.1 µM]	45µM*
FC(F)(F)c1ccccc1NC(=S)N1CCCCCC1	·	·	51%	-1%	-11%
CC(C)(C)S(=O)(=O)N1C[C@H]2C(=CC[C@@H]3C(=O)N(c4ccccc4)C(=O)[C@@H]32)[C@H]1CCO	·	·	36%	·	-31%
NS(=O)(=O)c1ccc(N/N=C/c2ccc(C(=O)O)cc2)c([N+](=O)[O-])c1	·	0%	31%	?	-15%
CCc1nn(CC(=O)Nc2ccc(NC(C)=O)cc2)c(=O)c2cc3sccc3n12	-33%[59 µM]	·	20%	-8%	-15%
COc1cc(NC(=O)C2C3C=CC(C3)C2C(=O)O)c(OC)cc1Cl (centres undefined)	11µM*	-7%	19%	0%	-18%
CC(C)NC(=O)C1=CC(c2ccc3c(c2)OCO3)=NS(=O)(=O)N1C	-5%[59 µM]	·	6%	5%	-12%
COc1ccc2nc(N=Nc3ccc(N(C)C)cc3)sc2c1	22µM*	?	-35%	?	?
COC(=O)c1ccccc1S(=O)(=O)N1CCC(C(=O)N2CCC2)CC1	5%[2.33 µM]	-6%	41%	-5%	-8%
Cn1c2ccccc2c2cc(/C=N/NC(=O)c3cc(O)ccc3O)ccc21	40µM*	·	?	45µM*	32µM*
CN1C(=O)C(N=Nc2ccc([N+](=O)[O-])cc2)SC1=S (centres undefined)	·	·	?	·	22µM*
COc1cccc(/C=N/Nc2ncnc3c2[nH]c2ccc(C)cc23)c1OC	56µM*	·	15%	?	-35%
SMILES	G9a inh	L3MBTL1 inh	HP1b chromo inh	BAZ2B block	JMJD2A Tudor inh
CCOc1ccccc1NC(=O)c1cc2cc3cc(C)ccc3nc2s1	9%[59 µM]	·	8%[57 µM]	2%	-15%
COC(=O)Cn1c(C(=O)N2CCCC2)cc2c1C[C@H]1CN(C(=O)c3ccccc3)[C@@](Cc3ccc(F)cc3)(C(=O)OC)[C@@H]21	-47%	-7%	28%	-36%	-21%
CCOc1ccc(CCNC(=O)CCCn2c(=O)c3cccn3c3ccccc32)cc1	-5%[59 µM]	·	10%	3%	-12%
Cc1ccc(-n2nc3c(N4CCC(C(=O)NCCC(C)C)CC4)nnc(C)c3c2C)cc1	-39%[59 µM]	·	31%	-10%	-18%
Cc1ccc(S(=O)(=O)Nc2ccc3c(c2)c(C(=O)OC(C)C)c(C)n3S(=O)(=O)c2ccc(C)cc2)cc1	-33%[59 µM]	·	34%	-18%	-21%
COc1ccc(Nc2nc3ccccc3n3c(N)nnc23)cc1	4%[59 µM]	·	7%	-22%	-27%
COc1cccc(N2CC(C(=O)Nc3nnc(SCc4ccccn4)s3)CC2=O)c1 (centres undefined)	7.9µM*	-5%	10%	?	-24%
C/C(=N\NC(=O)c1cccc(N/N=C(\C)c2ccncc2)c1)c1ccncc1	-41%	-25%	-10%	?	-25%
